Results as given in the supplement of paper PMC6555819.

How the values were obtained:
Assay in all cases: PBM binding z-score (relative to random genomic background probes); higher = stronger binding; sequences stand for … in GC…GCGATTGACAGCGTAGAATGAAGG
[1] = system: PPARg:RXRa DBDmut IVT, anti-RXR (DBD mutation: RXRa K156A/R161A, NR concentration 270 nM, RXRa partner concentration 90 nM)
Summary of the method: (§1)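 Binding z-scores take random background probes as their reference. They come from custom Agilent 4×180K protein-binding microarrays incubated 1 h with ligand-free nuclear receptor dimers, with antibodies against each partner (one per run) detecting binding. Scanned fluorescence was regression-normalized.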

[2] = system: PPARg:RXRa IVT, anti-PPARg (NR concentration 270 nM, RXRa partner concentration 90 nM)
Summary of the method: as §1

[3] = system: PPARg DBDmut:RXRa IVT, anti-PPARg (DBD mutation: PPARg1 K132A/R137A, NR concentration 270 nM, RXRa partner concentration 90 nM)
Summary of the method: as §1

[4] = system: PPARg DBDmut IVT, anti-PPARg (DBD mutation: PPARg1 K132A/R137A, NR concentration 270 nM)
Summary of the method: as §1

[5] = system: PPARg homodimer (NR concentration 180 nM)
Summary of the method: as §1

[6] = system: PXR:RXRa (NR concentration 270 nM, RXRa partner concentration 90 nM)
Summary of the method: as §1

[7] = system: PXR homodimer (NR concentration 270 nM)
Summary of the method: as §1

[8] = system: RARa:RXR (NR concentration 270 nM, RXRa partner concentration 90 nM)
Summary of the method: as §1

[9] = system: RARa homodimer (NR concentration 270 nM)
Summary of the method: as §1

[10] = system: RARb:RXRa (NR concentration 270 nM, RXRa partner concentration 90 nM)
Summary of the method: as §1

## TTTCGGAGGACACGAAGGTCAGAGCTTTCCAGAG
[1]
  PBM binding z-score: 0.209
[2]
  PBM binding z-score: 1.38
[3]
  PBM binding z-score: -0.89
[4]
  PBM binding z-score: -0.892
[5]
  PBM binding z-score: 1.79
[6]
  PBM binding z-score: 2.42
[7]
  PBM binding z-score: 1.37
[8]
  PBM binding z-score: 2.56
[9]
  PBM binding z-score: 0.837
[10]
  PBM binding z-score: 3.51

## CCGACTGGCGCAAGGTTACCATAACGCACAGCCA
[1]
  PBM binding z-score: 0.00884
[2]
  PBM binding z-score: -0.432
[3]
  PBM binding z-score: -1.08
[4]
  PBM binding z-score: -0.725
[5]
  PBM binding z-score: 0.0939
[6]
  PBM binding z-score: 0.262
[7]
  PBM binding z-score: -0.271
[8]
  PBM binding z-score: 0.604
[9]
  PBM binding z-score: -0.0192
[10]
  PBM binding z-score: 0.871

## ACTAGCAGGCCAATGGTCACTCAAGATTAGTCCG
[1]
  PBM binding z-score: 0.92
[2]
  PBM binding z-score: 0.714
[3]
  PBM binding z-score: -0.0875
[4]
  PBM binding z-score: -0.449
[5]
  PBM binding z-score: 0.0967
[6]
  PBM binding z-score: -0.626
[7]
  PBM binding z-score: -0.69
[8]
  PBM binding z-score: -0.449
[9]
  PBM binding z-score: -0.683
[10]
  PBM binding z-score: 0.677

## GCGCGGAGGACAAGGTCAGAGCTTTGTCCGTAGA
[1]
  PBM binding z-score: -0.241
[2]
  PBM binding z-score: 0.514
[3]
  PBM binding z-score: -1.67
[4]
  PBM binding z-score: -1.56
[5]
  PBM binding z-score: 0.0737
[6]
  PBM binding z-score: 1.5
[7]
  PBM binding z-score: -0.325
[8]
  PBM binding z-score: 2.13
[9]
  PBM binding z-score: -1.01
[10]
  PBM binding z-score: 3.4

## CCTGACGGGTCACGAGGTTATAGCACGACGAGCG
[1]
  PBM binding z-score: 2.13
[2]
  PBM binding z-score: 3.75
[3]
  PBM binding z-score: 0.388
[4]
  PBM binding z-score: 0.539
[5]
  PBM binding z-score: 3.04
[6]
  PBM binding z-score: 4.13
[7]
  PBM binding z-score: 0.0429
[8]
  PBM binding z-score: 5.48
[9]
  PBM binding z-score: 1.05
[10]
  PBM binding z-score: 4.32

## GGACCGAGGGCAAAGTTGATAGCATCTGTCGACG
[1]
  PBM binding z-score: 0.973
[2]
  PBM binding z-score: 1.67
[3]
  PBM binding z-score: -0.427
[4]
  PBM binding z-score: -0.551
[5]
  PBM binding z-score: 0.198
[6]
  PBM binding z-score: 1.04
[7]
  PBM binding z-score: -0.387
[8]
  PBM binding z-score: 1.26
[9]
  PBM binding z-score: -0.439
[10]
  PBM binding z-score: 2.4

## GCTACTGGGGCATCAGCAGGTTACCATAACTTAA
[1]
  PBM binding z-score: 5.96
[2]
  PBM binding z-score: 5.52
[3]
  PBM binding z-score: 0.447
[4]
  PBM binding z-score: 0.741
[5]
  PBM binding z-score: 0.599
[6]
  PBM binding z-score: 0.0663
[7]
  PBM binding z-score: -0.537
[8]
  PBM binding z-score: 0.497
[9]
  PBM binding z-score: -0.28
[10]
  PBM binding z-score: 0.962

## GCAGACAGGTGAAACGCCGGTAACTCAGGGTGGC
[1]
  PBM binding z-score: 0.72
[2]
  PBM binding z-score: 0.227
[3]
  PBM binding z-score: -0.163
[4]
  PBM binding z-score: -1.53
[5]
  PBM binding z-score: -0.427
[6]
  PBM binding z-score: -0.468
[7]
  PBM binding z-score: -0.822
[8]
  PBM binding z-score: 0.0984
[9]
  PBM binding z-score: -1.03
[10]
  PBM binding z-score: 0.606

## ACTTACGGGTCATCGAGGTTATAGCACGCGTATA
[1]
  PBM binding z-score: 2.89
[2]
  PBM binding z-score: 4.16
[3]
  PBM binding z-score: 1.78
[4]
  PBM binding z-score: 1.14
[5]
  PBM binding z-score: 2.09
[6]
  PBM binding z-score: 5.14
[7]
  PBM binding z-score: 4.1
[8]
  PBM binding z-score: 4.92
[9]
  PBM binding z-score: 1.11
[10]
  PBM binding z-score: 4.11

## TTACCAAGGTGAAGGTGGTTGATCCCTCTGTAGA
[1]
  PBM binding z-score: 1.73
[2]
  PBM binding z-score: 2.52
[3]
  PBM binding z-score: -0.348
[4]
  PBM binding z-score: -0.272
[5]
  PBM binding z-score: 0.43
[6]
  PBM binding z-score: 0.325
[7]
  PBM binding z-score: -0.346
[8]
  PBM binding z-score: 0.45
[9]
  PBM binding z-score: -0.245
[10]
  PBM binding z-score: 1.37

## ACTAGCAGGCCAAGGGTCACTCACGATTAGTCCG
[1]
  PBM binding z-score: 1.04
[2]
  PBM binding z-score: 3.8
[3]
  PBM binding z-score: 0.074
[4]
  PBM binding z-score: -0.149
[5]
  PBM binding z-score: 1.92
[6]
  PBM binding z-score: 3.09
[7]
  PBM binding z-score: -0.277
[8]
  PBM binding z-score: 3.55
[9]
  PBM binding z-score: 0.389
[10]
  PBM binding z-score: 3.45

## GCGACTGGGGCATCAGCAGGTTACCGTAACTTAA
[1]
  PBM binding z-score: 3.92
[2]
  PBM binding z-score: 3.16
[3]
  PBM binding z-score: -0.711
[4]
  PBM binding z-score: -1.13
[5]
  PBM binding z-score: 0.0663
[6]
  PBM binding z-score: -0.0573
[7]
  PBM binding z-score: -0.613
[8]
  PBM binding z-score: 0.398
[9]
  PBM binding z-score: -0.334
[10]
  PBM binding z-score: 0.841
